Among the data in PubChem BioAssay AID1456 (Vanderbilt High Throughput Screening Facility, 2008) are B-score of Tl+ flux slope (higher = more flux/activation; lower = inhibition) values, retold here.

The whole screen tested about 190,000 compounds, of which about 4,100 (2.2%) were called active.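 How the source made its calls: active means thallium flux slope and its plate-corrected score both differing from the plate sample mean at a set confidence after two filtering rounds, in either direction; inactive means the rest.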 What follows is part of a selection rich in actives, with near analogues and random picks from the rest.

The target in the experiment is Solute carrier family 12 member 5 (Homo sapiens) (UniProt Q9H2X9). The experiment in a line: KCC2 cotransporter modulators, thallium flux, primary screen, cell-based, HEK293 KCC2, FluoZin-2 fluorescence, MLSMR (AID 1456).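 Further: slope of fluorescence scaled to starting intensity during 10 to 20 s after thallium.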 The settings on record: KCC2 cells, thallium flux FluoZin-2 fluorescence; at 10 µM.
Chain of Solute carrier family 12 member 5 (Homo sapiens) (Q9H2X9 whole entry, looked up): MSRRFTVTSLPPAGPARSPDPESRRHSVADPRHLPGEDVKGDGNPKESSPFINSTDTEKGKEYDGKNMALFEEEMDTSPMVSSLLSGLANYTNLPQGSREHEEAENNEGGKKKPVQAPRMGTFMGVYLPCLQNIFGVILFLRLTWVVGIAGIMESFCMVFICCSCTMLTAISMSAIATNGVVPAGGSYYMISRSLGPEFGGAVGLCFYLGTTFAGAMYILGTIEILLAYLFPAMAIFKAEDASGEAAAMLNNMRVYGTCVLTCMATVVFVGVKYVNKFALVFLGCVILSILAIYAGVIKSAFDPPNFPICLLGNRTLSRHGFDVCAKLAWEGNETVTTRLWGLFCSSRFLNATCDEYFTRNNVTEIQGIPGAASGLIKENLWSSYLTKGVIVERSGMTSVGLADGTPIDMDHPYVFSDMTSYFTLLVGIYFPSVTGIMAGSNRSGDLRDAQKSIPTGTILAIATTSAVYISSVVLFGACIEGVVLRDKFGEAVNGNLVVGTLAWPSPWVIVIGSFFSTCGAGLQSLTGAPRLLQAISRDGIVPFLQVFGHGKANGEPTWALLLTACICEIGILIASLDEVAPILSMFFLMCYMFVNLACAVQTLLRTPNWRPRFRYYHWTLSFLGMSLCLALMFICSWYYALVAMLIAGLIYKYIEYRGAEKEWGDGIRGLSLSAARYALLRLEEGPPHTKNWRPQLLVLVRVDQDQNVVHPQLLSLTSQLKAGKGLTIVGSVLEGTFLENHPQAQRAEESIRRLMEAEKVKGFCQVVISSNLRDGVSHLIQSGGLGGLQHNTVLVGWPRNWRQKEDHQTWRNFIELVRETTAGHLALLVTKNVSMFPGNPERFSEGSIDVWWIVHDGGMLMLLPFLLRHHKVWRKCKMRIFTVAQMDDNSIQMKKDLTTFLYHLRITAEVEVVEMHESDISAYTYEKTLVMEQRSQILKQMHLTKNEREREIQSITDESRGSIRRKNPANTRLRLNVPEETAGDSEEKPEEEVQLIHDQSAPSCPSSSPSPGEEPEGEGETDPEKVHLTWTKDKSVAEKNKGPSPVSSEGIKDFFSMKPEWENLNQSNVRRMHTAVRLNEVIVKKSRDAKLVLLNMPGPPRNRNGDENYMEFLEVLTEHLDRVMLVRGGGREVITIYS
`COc1cc(-n2c(=S)[nH]c3ccc(C)cc3c2=O)c(Cl)cc1Cl`: the B-score of Tl+ flux slope (higher = more flux/activation; lower = inhibition) was 69.6 (active).
For the molecule `CCC1(C)CC(CCNCc2ccc(N(C)C)cc2)(c2ccc(F)cc2)CCO1` (stereo not given), the B-score of Tl+ flux slope (higher = more flux/activation; lower = inhibition) was 1.55 (inactive).
Turning to `COc1cc(OC)cc(C2(C#N)CCN(C)CC2)c1`, the B-score of Tl+ flux slope (higher = more flux/activation; lower = inhibition) was -0.32 (inactive).
For `Cc1ccc(CN2CCCC(C(=O)c3ccc4c(c3)OCO4)C2)cc1C` (stereo not given), the B-score of Tl+ flux slope (higher = more flux/activation; lower = inhibition) is -0.421 (inactive).
As to `CCCCC(=O)N/N=C/c1c(O)n(-c2ccccc2)c(=O)[nH]c1=O`, the B-score of Tl+ flux slope (higher = more flux/activation; lower = inhibition) was -0.272 (inactive).
Consider `COc1cccc(CN2CCCC(C(=O)c3ccccc3SC)C2)c1O` (stereo not given), for which the B-score of Tl+ flux slope (higher = more flux/activation; lower = inhibition) is -3.42 (inactive).
Next, `CSc1ccc(C(=O)C2CCCN(Cc3ccn[nH]3)C2)cc1` (stereo not given): 0.628 (inactive); `O=C(CSC1c2ccccc2-c2ccccc21)N/N=C/c1ccccc1`: 2.57 (active); `CNC(=O)O/N=C(\N)Cc1csc2ccccc12`: 0.111 (inactive).
As for `c1cc2c(cc1[C@H]1OC[C@H]3[C@@H]1CO[C@@H]3c1ccc3c(c1)OCO3)OCO2`, the B-score of Tl+ flux slope (higher = more flux/activation; lower = inhibition) was 0.711 (inactive).
